As usually defined, the inhibition is the drop in the measured response relative to a control, in per cent.

“And” between values parts separate entries of the source, which are not always exact repeats. Identical values can stand only once. Screen size: about 430,000 compounds; about 2,600 (0.6%) were called active. The sample holds actives, similar compounds and a random draw of the others, so the mix is not that of the screen. No stated cut-off is given here; in the data, active means inhibition mostly above about 37% (no sharp cut-off); inactive means mostly below about 20%.

The assay deals with PriA–SSB C-terminal tail interaction (Klebsiella pneumoniae). Put plainly: inhibitors of Klebsiella pneumoniae PriA binding to SSB C-terminal tail, primary screen, biochemical, AlphaScreen (AID 1272365).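 On inhibition: plate controls were negative control peptide for no effect and reference peptide for full effect.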 To be noted: AlphaScreen SSBct-PriA binding, biotinylated peptide; at 33 µM, active compounds read high. (In Alpha technology, singlet oxygen from a donor bead excites a nearby acceptor bead.)
`O=C(Nc1nc2c(s1)CN(Cc1ccccc1)CC2)c1cc(Cl)sc1Cl`: the inhibition was 23% (inactive).

On to `Cc1cc(S(=O)(=O)N2CCOC23CCN(C(=O)c2cc(=O)c4ccccc4o2)CC3)ccc1F`, for which the inhibition is -9% (inactive).

For the compound `CCOc1ccccc1C(=O)N1CCN(c2ccc(-c3ccccn3)nn2)CC1`, the inhibition is 100% (active).

As for `COC(=O)c1ccc(S(=O)(=O)NCC2(c3ccc(F)cc3)CC2)cc1`, the inhibition is -24% (inactive).

Turning to `N#Cc1nccnc1N1CCC(CNC(=O)c2cc(=O)c3ccccc3o2)CC1`, the inhibition was -11% (inactive).

For `O=C(Nc1nncs1)c1ccc(S(=O)(=O)NC2CC2)cc1`, the inhibition was 0% (inactive) and -28% (inactive).

In the case of `CC(C)NC(=O)c1ccc(Sc2ccccc2)c([N+](=O)[O-])c1`, the inhibition was -10.4% (inactive).

On to `CCSc1nnc(NC(=O)CSc2nnc(CNC(=O)c3cccs3)o2)s1`, for which the inhibition was -13% (inactive).

`Cc1ccc2nc(C(=O)O)cc(Nc3ccc(C)c(C)c3)c2c1`: the inhibition was -5% (inactive).

`CC(=O)[C@@H](C(=O)N(C)C)n1cnc2c(cnn2-c2cccc(Cl)c2)c1=O`: the inhibition is -12% (inactive).

For the compound `O=C(Nc1ccccc1)N1CCC(c2nnc(C3CC3)s2)CC1`, the inhibition was -7% (inactive).

In the case of `CC(=O)Nc1ccc(C(=O)N2CCc3nc4ccc(Cl)cn4c(=O)c3C2)cc1`, the inhibition was -7% (inactive).

Take `Cc1c(C(=O)Nc2nc(-c3ccccn3)cs2)cccc1[N+](=O)[O-]`: the inhibition was 25.8% (inactive).

As to `CCC(C)c1ccccc1N1CC(C(=O)N2CCN(S(=O)(=O)c3ccc(F)cc3)CC2)CC1=O` (stereo not given), the inhibition is 44% (active).

In the case of `Cc1nc(-c2cccs2)sc1CNC(=O)c1ccc(=O)[nH]c1`, the inhibition was 5% (inactive).

Consider `Cc1ccc(NC(=O)C(=O)NC[C@](C)(O)c2cccs2)cc1C`, for which the inhibition is -4% (inactive).

With `CCn1nccc1C(=O)Nc1ccc(S(=O)(=O)NC23CC4CC(CC(C4)C2)C3)cc1`, the inhibition was -2.71% (inactive).

As to `COc1ccc(OC)c(NC(=S)NCc2ccc3c(c2)cc(C)n3C)c1`, the inhibition is 81.2% (active).

Regarding `CN(c1ccccc1)c1ccc([N+](=O)[O-])c2nonc12`, the inhibition was 32.9% (inactive).

For the compound `CCOC(=O)c1ccc(NC(=O)CSc2nnc(-c3cccs3)n2-n2cccc2)cc1`, the inhibition was 0% (inactive).

Consider `CC(=NC1CCN(Cc2ccccc2)CC1)c1c(O)[nH]c(=O)[nH]c1=O`, for which the inhibition is -3% (inactive).

Turning to `O=C(NCCCc1ccccc1)C(=O)NCC1OCCN1S(=O)(=O)c1ccccc1` (stereo not given), the inhibition was -3.21% (inactive).

As to `CCC(=O)Nc1c(C)nc2scc(C)n2c1=O`, the inhibition was 13% (inactive).

Consider `O=C(c1ccc(Br)o1)N1CCC(CSc2ccccn2)CC1`, for which the inhibition is 7% (inactive).

In the case of `O=C(NCCCn1ccnc1)C(=O)NCC1OCCN1S(=O)(=O)c1cc(F)ccc1F` (stereo not given), the inhibition was 70.1% (active).

Regarding `O=C1c2ccccc2C(=O)c2c1cccc2N1CCN(C/C=C/c2ccccc2)CC1`, the inhibition was 68.2% (active).

Consider `CC1Nc2ncnn2C(c2ccccc2)C1C(=O)Nc1ccccc1` (stereo not given), for which the inhibition was -3% (inactive).

On to `CNC(=S)NN=C(C)c1cccc(C(F)(F)F)c1`, for which the inhibition was -4.78% (inactive).

For the compound `COc1ccc(OC)c(Nc2nc(CC(=O)Nc3nc4ccccc4s3)cs2)c1`, the inhibition is 38% (active).

Consider `NCCc1csc2nc(-c3cccc(F)c3)nn12`, for which the inhibition is 16% (inactive).

`O=C(COc1ccccc1[N+](=O)[O-])NC1CC1`: the inhibition is -0.67% (inactive).

With `O=C(Nc1nncs1)c1ccccn1`, the inhibition is 98% (active).

As for `CN(C)CCN(C(=O)c1cc2cc([N+](=O)[O-])ccc2s1)c1nc2cc3c(cc2s1)OCO3`, the inhibition is 28% (inactive).

On to `CC(=O)Nc1ccc(C=NNC(=O)c2cccc(S(=O)(=O)N3CCOCC3)c2)cc1`, for which the inhibition was -5.31% (inactive).

In the case of `Cc1ccc(OCc2nc(C#N)c(N3CCCC3)o2)cc1`, the inhibition is -11.1% (inactive).

Regarding `O=C(Nc1ccc([N+](=O)[O-])cc1Br)C12CC3CC(CC(C3)C1)C2`, the inhibition was -8% (inactive).

Regarding `CC(=O)N(C)c1ccc(OC[C@@H](O)CN(c2ccc(C)cc2)S(=O)(=O)c2ccc(C)cc2)cc1`, the inhibition is -17% (inactive).

In the case of `O=C(NC[C@]1(O)CCc2ccccc21)c1ccccc1F`, the inhibition is -14% (inactive).

Regarding `O[C@H](COc1cccc(Oc2ccccc2)c1)CN1CCN(c2ccccc2)CC1`, the inhibition is 31% (active).

Consider `CON=Cc1ccc(N2CCOCC2)c([N+](=O)[O-])c1`, for which the inhibition is -5.72% (inactive).

`COc1ncc(NC(=O)Nc2ccc(C)c(Cl)c2)c(N(C)C)n1`: the inhibition is 10% (inactive).

`CCCCC[n+]1ccn(C2=C([O-])c3ccccc3C(=O)C2=NS(=O)(=O)c2ccccc2)c1`: the inhibition was -14.3% (inactive).

`CCSc1ccc(C(=O)Nc2sc(-c3ccccc3)cc2C(N)=O)cc1`: the inhibition was -22% (inactive).

In the case of `Cc1oc(-c2ccc(Cl)cc2)cc1C(=O)Nc1ccc(S(N)(=O)=O)cc1`, the inhibition was -10% (inactive).

With `Cc1cc2ncc(NC(=O)NCCOc3ccccc3)cn2n1`, the inhibition was -12% (inactive).

For `O=C(CSc1nc2c(c(=O)[nH]1)CN(Cc1ccc(F)cc1)CC2)Nc1ccc(F)c(Cl)c1`, the inhibition was 0% (inactive).

In the case of `O=C(OCC(=O)N1CCc2ccccc21)c1ccc([N+](=O)[O-])cc1`, the inhibition is -10.4% (inactive).

On to `O=C(Nc1nc(CCC(=O)N2CCN(c3ncccn3)CC2)cs1)NC1CCCCC1`, for which the inhibition is -9% (inactive).

`COc1ccc(CCNS(=O)(=O)c2cccc([N+](=O)[O-])c2)cc1`: the inhibition is 0.99% (inactive).

With `O=S(=O)(c1ccccc1F)N1CCN(c2cnnc(N3CCCC3)c2)CC1`, the inhibition was 0% (inactive).

Take `COc1ccccc1C(CNC(=O)c1ccc2c(c1)OCO2)OC` (stereo not given): the inhibition was -10% (inactive).

As to `C/C(=N\Nc1ccc(S(N)(=O)=O)cc1[N+](=O)[O-])c1cccs1`, the inhibition result was “inactive”.

As to `Cc1cccc(-n2cnc(C(=O)Nc3cccnc3)c2)n1`, the inhibition is -12.9% (inactive).

Regarding `Cc1cccc(N2CCN(C(=O)CCc3csc4nc(-c5ccccc5)cn34)CC2)c1`, the inhibition is -16% (inactive).

As for `CCSc1ccccc1C(=O)N1CCN(c2ccc(-c3ccccn3)nn2)CC1`, the inhibition is 161% (active).

For the compound `c1ccc(-c2nnc3c4ccccc4c4ccccc4c3n2)nc1`, the inhibition is 81% (active).

For `Clc1cccc(N=C2NN=C(c3ccc4c(c3)OCCO4)CS2)c1`, the inhibition is 44.3% (active).

For `N#CC1=C(N)Oc2c(ccc3cccnc23)C1c1ccncc1` (stereo not given), the inhibition was 65.3% (active).

With `OC(COCc1ccco1)CN1CCN(c2ccccc2)CC1` (stereo not given), the inhibition is -2.32% (inactive).

With `O=S(=O)(Nc1ccc2[nH]ncc2c1)c1ccccc1Cl`, the inhibition is 1.19% (inactive).
